From PubChem BioAssay (Tox21)
Where “and” joins values, the source holds several entries; their conditions need not be identical. Equal entries are not always repeated. Results filed as inconclusive are left out. Entries that show only a call come without a potency. More than one record can exist for a structure, and the calls need not agree. Calls of active or inactive are those of the source. Unless noted, calls follow the shape of the dose curve; as a rule, active = well fitted curve in the direction sought with a large enough effect in the repeat runs; inconclusive = weak or mixed curves; inactive = no such curve, though single readings can be large; an effect the other way counts as inactive or inconclusive.

Experiments:
[1] = target: Estrogen receptor beta (Homo sapiens) (UniProt Q92731); assay: qHTS assay to identify small molecule agonists of the estrogen receptor beta (ER-beta) signaling pathway (AID 1259377; active = well fitted activation curve with a large enough effect in the signal ratio in the repeat runs, not every such curve was filed as active; the % refers to the signal ratio)
Estrogen receptor beta (Homo sapiens), sequence (Q92731 whole entry, looked up): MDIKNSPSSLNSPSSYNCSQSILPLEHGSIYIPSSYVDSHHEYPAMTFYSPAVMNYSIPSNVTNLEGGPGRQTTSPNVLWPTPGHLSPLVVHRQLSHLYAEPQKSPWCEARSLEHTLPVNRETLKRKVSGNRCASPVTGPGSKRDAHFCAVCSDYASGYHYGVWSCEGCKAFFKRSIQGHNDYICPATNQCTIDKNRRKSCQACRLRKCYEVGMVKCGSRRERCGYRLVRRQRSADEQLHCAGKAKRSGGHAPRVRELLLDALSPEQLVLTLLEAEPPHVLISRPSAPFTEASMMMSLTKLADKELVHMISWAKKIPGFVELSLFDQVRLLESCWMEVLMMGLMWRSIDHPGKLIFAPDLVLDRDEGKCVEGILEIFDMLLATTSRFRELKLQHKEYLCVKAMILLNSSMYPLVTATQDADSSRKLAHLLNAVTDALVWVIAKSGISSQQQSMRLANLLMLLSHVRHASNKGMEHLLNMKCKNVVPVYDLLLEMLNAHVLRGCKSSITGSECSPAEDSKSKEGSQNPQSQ
Summary of the method: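 Measured by fluorescence intensity from a B/G FRET beta-lactamase substrate (2 h, room temperature) in ER-beta-UAS-bla HEK293T cells treated with DMSO-dissolved compounds for 16 hr at 37C and 5% CO2.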

[2] = target: Estrogen receptor beta (Homo sapiens) (UniProt Q92731); assay: qHTS assay to identify small molecule antagonists of the estrogen receptor beta (ER-beta) signaling pathway (AID 1259378; active = well fitted inhibition curve with a large enough effect in the signal ratio in the repeat runs, not every such curve was filed as active; the % refers to the signal ratio; also: potency is read from the fitted curve at half-maximal effect)
Summary of the method: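 ER-beta-UAS-bla HEK293T cells in 2% charcoal-stripped FBS medium treated with compound plus 1nM final 17-beta-estradiol for 16 hr at 37C. Beta-lactamase reporter read by FRET substrate fluorescence after 2 hours at room temperature.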

[3] = qHTS assay to identify small molecule agonists of the androgen receptor (AR) signaling pathway in the presence of an antagonist - cell viability counter screen (AID 1259379); also: nearly all actives have a fitted effect of over 25% in size; also: potency is read from the fitted curve at half-maximal effect
Summary of the method: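 Cells: MDA-kb2 (MMTV-luc, AR and GR elements), 3,000/well, 5 hr settle. Added: nilutamide 3.0uM final, then compounds (15 conc.). Incubation: 16 hr, 37C, no CO2. Read-out: CellTiter-Fluor, 1 hr, fluorescence.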

[4] = target: Androgen receptor (Homo sapiens) (UniProt P10275); assay: qHTS assay to identify small molecule agonists of the androgen receptor (AR) signaling pathway in the presence of an antagonist (AID 1259381; calls by dose curve; also: nearly all actives have a fitted effect of over 15% in size)
Androgen receptor (Homo sapiens), sequence (P10275 whole entry, looked up): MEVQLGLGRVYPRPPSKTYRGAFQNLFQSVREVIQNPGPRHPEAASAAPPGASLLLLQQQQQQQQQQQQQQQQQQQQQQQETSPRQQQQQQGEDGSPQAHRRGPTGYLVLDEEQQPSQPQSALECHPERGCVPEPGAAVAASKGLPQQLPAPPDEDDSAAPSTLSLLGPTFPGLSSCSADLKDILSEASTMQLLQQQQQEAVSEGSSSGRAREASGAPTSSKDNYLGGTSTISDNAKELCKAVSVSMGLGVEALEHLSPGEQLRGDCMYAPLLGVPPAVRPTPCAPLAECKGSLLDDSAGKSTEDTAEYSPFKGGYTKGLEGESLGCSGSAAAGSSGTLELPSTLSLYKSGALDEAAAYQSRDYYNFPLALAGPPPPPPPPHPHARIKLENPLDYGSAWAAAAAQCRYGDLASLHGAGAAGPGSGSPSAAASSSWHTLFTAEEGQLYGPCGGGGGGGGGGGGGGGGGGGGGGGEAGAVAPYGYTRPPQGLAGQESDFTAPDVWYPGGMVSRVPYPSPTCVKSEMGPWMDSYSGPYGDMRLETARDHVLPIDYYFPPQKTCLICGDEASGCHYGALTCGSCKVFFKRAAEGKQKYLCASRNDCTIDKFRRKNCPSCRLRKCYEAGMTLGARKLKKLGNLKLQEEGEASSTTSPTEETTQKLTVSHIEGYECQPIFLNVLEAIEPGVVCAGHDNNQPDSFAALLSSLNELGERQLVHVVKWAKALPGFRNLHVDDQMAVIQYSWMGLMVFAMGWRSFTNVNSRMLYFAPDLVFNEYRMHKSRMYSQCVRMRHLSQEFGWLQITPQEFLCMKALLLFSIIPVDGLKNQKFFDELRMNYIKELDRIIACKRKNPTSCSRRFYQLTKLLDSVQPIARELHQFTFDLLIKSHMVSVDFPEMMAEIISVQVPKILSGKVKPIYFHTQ
Summary of the method: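 MDA-kb2 cells, 3,000/well, rested 5hr at 37C/0% CO2 → nilutamide 3.0uM final or buffer → compounds, 15 conc. → 16hr at 37C → ONE-Glo, 30min RT → luminescence.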

[5] = qHTS assay to identify small molecule antagonists of the estrogen receptor beta (ER-beta) signaling pathway - cell viability counter screen (AID 1259382); also: nearly all actives have a fitted effect of over 55% in size; also: potency is read from the fitted curve at half-maximal effect
Summary of the method: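 Cells: ER-beta-UAS-bla HEK293T, 2,000/well, 2% CS-FBS, 6 hr settle. Cpd + E2 (1nM final), 16 hr, 37C/5% CO2. Bla FRET substrate 2 hr RT, then CellTiter-Glo 30 min RT, luminescence.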

[6] = target: Estrogen receptor (Homo sapiens) (UniProt P03372); assay: qHTS assay to identify small molecule agonists of the estrogen receptor alpha (ER-alpha) signaling pathway in the presence of an antagonist (AID 1259383; calls by dose curve; also: nearly all actives have a fitted effect of over 15% in size; also: potency is read from the fitted curve at half-maximal effect; as to activation: top concentration of the series differs between compounds)
Estrogen receptor (Homo sapiens), sequence (P03372 whole entry, looked up): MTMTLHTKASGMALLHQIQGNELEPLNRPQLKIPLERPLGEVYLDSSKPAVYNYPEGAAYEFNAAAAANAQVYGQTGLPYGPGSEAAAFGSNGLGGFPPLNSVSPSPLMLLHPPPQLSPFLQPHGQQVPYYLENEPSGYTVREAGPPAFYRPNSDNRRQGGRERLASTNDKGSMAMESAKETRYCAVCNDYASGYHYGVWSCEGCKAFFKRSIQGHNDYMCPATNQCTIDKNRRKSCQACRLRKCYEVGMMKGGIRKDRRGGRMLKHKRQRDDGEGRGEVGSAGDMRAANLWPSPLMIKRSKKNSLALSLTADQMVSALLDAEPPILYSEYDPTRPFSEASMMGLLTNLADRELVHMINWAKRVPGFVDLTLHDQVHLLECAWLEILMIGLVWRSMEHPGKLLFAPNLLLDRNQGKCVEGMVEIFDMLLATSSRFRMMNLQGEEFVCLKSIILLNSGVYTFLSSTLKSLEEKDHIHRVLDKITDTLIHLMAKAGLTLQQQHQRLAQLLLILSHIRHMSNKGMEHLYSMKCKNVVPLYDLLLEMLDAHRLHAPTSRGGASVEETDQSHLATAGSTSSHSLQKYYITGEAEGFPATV
Summary of the method: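 VM7Luc4E2, endog. ER-alpha + 4×ERE-luc; charcoal-stripped FBS, phenol red-free, 5 d; 24hr plating; +10.0nM ICI-182,780 (final); cpds 15 conc, 22hr, 37C/5% CO2; ONE-Glo luminescence.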

[7] = qHTS assay to identify small molecule agonists or antagonists of the thyroid stimulating hormone receptor (TSHR) signaling pathway - wild type cell line counter screen (AID 1259384; calls by dose curve)
Summary of the method: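 Wild-type Hek293 cells, 800/well, 18 h at 37C, then compound with Ro20-1724 for 30 min RT. cAMP by HTRF (cAMP-d2/anti-cAMP cryptate), 1 h RT, fluorescence read. 15 concentrations, triplicates.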

[8] = target: Thyrotropin receptor (Homo sapiens) (UniProt P16473); assay: qHTS assay to identify small molecule antagonists of the thyroid stimulating hormone receptor (TSHR) signaling pathway (AID 1259385; calls by dose curve; also: nearly all actives have a fitted effect of over 20% in size; also: potency is read from the fitted curve at half-maximal effect)
Thyrotropin receptor (Homo sapiens), sequence (P16473 whole entry, looked up): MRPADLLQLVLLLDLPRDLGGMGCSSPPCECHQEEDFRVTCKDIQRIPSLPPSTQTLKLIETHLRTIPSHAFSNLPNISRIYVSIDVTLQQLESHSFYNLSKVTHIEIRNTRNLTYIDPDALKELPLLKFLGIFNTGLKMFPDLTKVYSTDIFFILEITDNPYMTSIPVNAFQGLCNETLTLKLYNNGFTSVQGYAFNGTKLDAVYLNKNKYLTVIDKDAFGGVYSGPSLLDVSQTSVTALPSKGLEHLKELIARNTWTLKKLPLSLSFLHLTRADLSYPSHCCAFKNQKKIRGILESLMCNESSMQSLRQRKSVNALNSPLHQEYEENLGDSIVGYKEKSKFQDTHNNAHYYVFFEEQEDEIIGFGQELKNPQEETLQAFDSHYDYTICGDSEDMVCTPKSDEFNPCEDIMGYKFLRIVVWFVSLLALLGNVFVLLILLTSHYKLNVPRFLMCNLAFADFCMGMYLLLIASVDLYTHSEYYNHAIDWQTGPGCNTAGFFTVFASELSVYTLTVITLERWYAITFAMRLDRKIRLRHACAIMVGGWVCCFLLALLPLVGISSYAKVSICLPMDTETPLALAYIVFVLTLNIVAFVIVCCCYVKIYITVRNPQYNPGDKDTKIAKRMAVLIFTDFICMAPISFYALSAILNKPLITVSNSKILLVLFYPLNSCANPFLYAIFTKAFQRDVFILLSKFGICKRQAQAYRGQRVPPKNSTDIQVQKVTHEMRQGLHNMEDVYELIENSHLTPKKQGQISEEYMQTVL
Summary of the method: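 TSHR-HEK293 cells (800/well) plated 18 h, then compounds with Ro20-1724 and TSH at 1.5 ng/mL final, 30 min at room temperature. cAMP quantified by HTRF (cAMP-d2/anti-cAMP-cryptate, 1 h); 15 concentrations in triplicate.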

[9] = qHTS assay to identify small molecule agonists of the estrogen receptor alpha (ER-alpha) signaling pathway in the presence of an antagonist - cell viability counter screen (AID 1259386);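 also: cells exposed to compounds for 22 h at 37 °C before the viability read; nearly all actives have a fitted effect of over 30% in size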; also: potency is read from the fitted curve at half-maximal effect
Summary of the method: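 VM7Luc4E2, stripped-serum pre-culture 5 d; 24hr plating; +ICI-182,780 10.0nM final; cpds 15 conc, 22hr, 37C/5% CO2; CellTiter-Fluor added at 21hr, fluorescence 1hr later.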

[10] = target: Progesterone receptor (Homo sapiens) (UniProt P06401); assay: qHTS assay to identify small molecule agonists of the progesterone receptor (PR) signaling pathway (AID 1346784; calls by dose curve; also: nearly all actives have a fitted effect of over 30% in size)
Progesterone receptor (Homo sapiens), sequence (P06401 whole entry, looked up): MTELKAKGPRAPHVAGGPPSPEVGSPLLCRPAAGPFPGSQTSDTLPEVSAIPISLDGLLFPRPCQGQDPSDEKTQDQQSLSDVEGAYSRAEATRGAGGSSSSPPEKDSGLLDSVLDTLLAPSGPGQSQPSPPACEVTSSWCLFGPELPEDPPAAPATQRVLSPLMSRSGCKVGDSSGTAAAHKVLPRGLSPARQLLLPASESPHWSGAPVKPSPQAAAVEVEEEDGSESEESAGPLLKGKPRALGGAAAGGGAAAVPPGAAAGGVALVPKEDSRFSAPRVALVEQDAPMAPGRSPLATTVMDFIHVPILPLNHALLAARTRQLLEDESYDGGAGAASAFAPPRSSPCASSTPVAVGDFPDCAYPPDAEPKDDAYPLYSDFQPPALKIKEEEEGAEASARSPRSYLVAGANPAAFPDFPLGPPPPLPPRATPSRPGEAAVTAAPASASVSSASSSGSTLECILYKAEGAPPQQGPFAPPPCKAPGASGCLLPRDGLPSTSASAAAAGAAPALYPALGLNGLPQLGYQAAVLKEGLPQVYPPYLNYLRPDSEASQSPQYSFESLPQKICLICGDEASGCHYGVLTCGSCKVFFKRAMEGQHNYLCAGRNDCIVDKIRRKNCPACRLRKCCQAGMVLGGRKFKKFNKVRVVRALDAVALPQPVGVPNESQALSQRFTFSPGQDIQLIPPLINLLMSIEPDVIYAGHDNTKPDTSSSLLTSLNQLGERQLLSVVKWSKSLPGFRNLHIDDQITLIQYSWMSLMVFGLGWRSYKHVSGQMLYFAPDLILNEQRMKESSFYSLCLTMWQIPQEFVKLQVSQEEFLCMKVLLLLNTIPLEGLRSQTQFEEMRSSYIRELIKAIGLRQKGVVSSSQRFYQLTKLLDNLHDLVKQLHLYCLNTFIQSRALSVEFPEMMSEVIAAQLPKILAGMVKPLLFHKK
Summary of the method: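 The screen uses PR-UAS-bla HEK 293T cells in charcoal-stripped serum (2%). Compounds are applied for 16 hr at 37C after a 6 hr pre-incubation, and reporter activity is detected with a FRET beta-lactamase substrate after 2 hr at room temperature.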

[11] = target: Progesterone receptor (Homo sapiens) (UniProt P06401); assay: qHTS assay to identify small molecule antagonists of the progesterone receptor (PR) signaling pathway (AID 1346795; active = well fitted inhibition curve with a large enough effect in the signal ratio in the repeat runs, not every such curve was filed as active; the % refers to the signal ratio; also: potency is read from the fitted curve at half-maximal effect)
Summary of the method: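 After 6 hr plating at 37C in 2% stripped-serum medium, PR-UAS-bla HEK293T cells got compounds, then 1 nM R5020. Sixteen hours later, LiveBLAzer substrate was applied for 2 hr at room temperature and fluorescence was recorded.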

[12] = qHTS assay to identify small molecule antagonists of the progesterone receptor (PR) signaling pathway - cell viability counter screen (AID 1346798); also: nearly all actives have a fitted effect of over 50% in size; also: potency is read from the fitted curve at half-maximal effect
Summary of the method: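 Viability was determined by ATP-based luminescence (CellTiter-Glo) in PR-UAS-bla HEK293T cells cultured in 2% charcoal-stripped serum and incubated 16 hr with compounds under R5020 stimulation.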

[13] = qHTS assay to identify small molecule agonists of the progesterone receptor (PR) signaling pathway - cell viability counter screen (AID 1346799; calls by dose curve; also: nearly all actives have a fitted effect of over 45% in size; also: potency is read from the fitted curve at half-maximal effect)
Summary of the method: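 Viability was scored by ATP luminescence (CellTiter-Glo, 30 min, room temperature) in the same wells used for the reporter readout, after 16 hr compound exposure of PR-UAS-bla HEK293T cells.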

[14] = qHTS assay to identify small molecule antagonists of the TGF-beta/Smad signaling pathway - cell viability counter screen (AID 1346824); also: nearly all actives have a fitted effect of over 50% in size
Summary of the method: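 SBE-bla HEK 293T cells, incubated overnight, then compound plus 0.25 ng/mL TGF-beta1 (stock added) for 5 hr at 37 C. Viability was read in the same wells by CellTiter-Glo luminescence after 30 min at room temperature.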

[15] = qHTS assay to identify small molecule agonists of the TGF-beta/Smad signaling pathway - cell viability counter screen (AID 1346829); also: nearly all actives have a fitted effect of over 45% in size; also: potency is read from the fitted curve at half-maximal effect
Summary of the method: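 Here the cytotoxicity of library compounds is measured in SBE-bla HEK 293T cells treated for 5 hr, using CellTiter-Glo added to wells already read for the beta-lactamase reporter.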

[16] = qHTS assay to identify small molecule agonists of the TGF-beta/Smad signaling pathway (AID 1346859; active = well fitted activation curve with a large enough effect in the signal ratio in the repeat runs, not every such curve was filed as active; the % refers to the signal ratio; also: series mostly up to about 77 µM)
Summary of the method: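 Dual-wavelength fluorescence (460/530 nm emission) quantified beta-lactamase expression under the Smad binding element in HEK 293T cells following 5 hr compound treatment at 37 C.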

[17] = target: Thyrotropin-releasing hormone receptor (Homo sapiens) (UniProt P34981); assay: qHTS assay to identify small molecule antagonists of the thyrotropin-releasing hormone receptor (TRHR) signaling pathway (AID 1346877; active = well fitted inhibition curve with a large enough effect in the repeat runs, not every such curve was filed as active; also: series mostly up to about 51 µM)
Thyrotropin-releasing hormone receptor (Homo sapiens), sequence (P34981 whole entry, looked up): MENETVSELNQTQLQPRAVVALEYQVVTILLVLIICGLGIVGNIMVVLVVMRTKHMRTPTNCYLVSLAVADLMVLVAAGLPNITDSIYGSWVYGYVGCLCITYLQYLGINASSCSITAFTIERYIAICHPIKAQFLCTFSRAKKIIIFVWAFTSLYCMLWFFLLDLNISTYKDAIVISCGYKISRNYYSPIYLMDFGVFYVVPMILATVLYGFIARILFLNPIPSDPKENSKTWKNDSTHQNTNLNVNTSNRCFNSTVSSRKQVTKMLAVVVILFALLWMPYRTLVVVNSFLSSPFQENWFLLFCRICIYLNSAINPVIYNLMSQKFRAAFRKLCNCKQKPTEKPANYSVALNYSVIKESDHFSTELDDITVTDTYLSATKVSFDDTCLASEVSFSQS
Summary of the method: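 Intracellular calcium fluorescence, read kinetically every second over 3 min, reports TRH-evoked signalling in HEK293 cells carrying TRHR. Test compounds were added 5 min ahead of a 1 nM TRH challenge.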

[18] = target: Thyrotropin-releasing hormone receptor (Homo sapiens) (UniProt P34981); assay: qHTS assay to identify small molecule agonists of the thyrotropin-releasing hormone receptor (TRHR) signaling pathway (AID 1346891; calls by dose curve;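 also: HEK293 cells expressing TRHR with calcium dye readout; series mostly up to about 58 µM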)
Summary of the method: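 Kinetic fluorescence (3 min, 1 s intervals) reported intracellular calcium after compound transfer onto TRHR-Hek293 cells pre-loaded with dye for 2 h at 37 °C.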

[19] = Human pregnane X receptor (PXR) small molecule agonists, qHTS cell viability counter screen (AID 1346977); also: nearly all actives have a fitted effect of over 50% in size; also: potency is read from the fitted curve at half-maximal effect
Summary of the method: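 HepG2 cells stably carrying the PXR-Luc reporter are cultured with 5% charcoal-stripped FBS and treated with compounds for 24hr. CellTiter-Fluor is added at 23hr and fluorescence is read after 1hr.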

## CC(O)C#N (stereo not given)
[1]
  Potency: inactive
[2]
  Potency: inactive
[3]
  Potency: inactive
[4]
  Potency: inactive
[5]
  Potency: inactive
[6]
  Potency: inactive
[7]
  outcome: inactive
[8]
  Potency: inactive
[9]
  Potency: inactive
[10]
  Potency: inactive
[11]
  Potency: inactive
[12]
  Potency: inactive
[13]
  Potency: inactive
[14]
  Potency: inactive
[15]
  Potency: inactive
[16]
  outcome: inactive
[17]
  Potency: inactive
[18]
  Potency: inactive
[19]
  Potency: inactive

## Clc1ccc(COC(Cn2ccnc2)c2ccc(Cl)cc2Cl)cc1 (stereo not given)
[1]
  Potency: inactive
[2]
  Potency: 13.3 µM (active)
[3]
  Potency: 50.8 µM (active) and 60.9 µM (active) and inactive
[5]
  Potency: 50.8 µM (active) and 27.2 µM (active) and 26.6 µM (active)
[7]
  outcome: inactive
[8]
  Potency: 57 µM (active) and 68.3 µM (active)
[9]
  Potency: 50.8 µM (active) and 68.3 µM (active) and inactive
[10]
  Potency: inactive
[11]
  Potency: 5.31 µM (active)
[12]
  Potency: 18 µM (active) and 27.2 µM (active) and 6.68 µM (active)
[13]
  Potency: 45.3 µM (active) and 15.3 µM (active) and 5.96 µM (active)
[14]
  Potency: inactive
[15]
  Potency: 40.7 µM (active)
[16]
  outcome: inactive
[19]
  Potency: 45.3 µM (active) and 48.4 µM (active) and 26.6 µM (active)

## Nc1ccccc1C(=O)OC/C=C/c1ccccc1
[1]
  Potency: inactive
[2]
  Potency: 48.7 µM (active)
[3]
  Potency: inactive
[5]
  Potency: inactive
[6]
  Potency: 12.2 µM (active)
[7]
  outcome: inactive
[8]
  Potency: inactive
[9]
  Potency: inactive
[12]
  Potency: inactive
[13]
  Potency: inactive
[14]
  Potency: inactive
[15]
  Potency: inactive
[16]
  outcome: inactive
[17]
  Potency: inactive
[18]
  Potency: inactive
[19]
  Potency: inactive

## Clc1ccc(C(c2ccc(Cl)cc2)C(Cl)(Cl)Cl)cc1
[1]
  Potency: inactive
[2]
  Potency: 13.7 µM (active) and 7.5 µM (active)
[3]
  Potency: inactive
[5]
  Potency: inactive
[7]
  outcome: inactive
[8]
  Potency: 30.9 µM (active) and 54.5 µM (active)
[12]
  Potency: inactive
[14]
  Potency: inactive
[15]
  Potency: 55.3 µM (active) and inactive
[16]
  outcome: inactive
[17]
  Potency: inactive
[18]
  Potency: inactive
[19]
  Potency: inactive

## CCCCCCCCCCCCCCC(Br)C(=O)O (stereo not given)
[1]
  Potency: inactive
[2]
  Potency: inactive
[3]
  Potency: inactive
[5]
  Potency: inactive
[6]
  Potency: inactive
[9]
  Potency: inactive
[10]
  Potency: inactive
[11]
  Potency: inactive
[12]
  Potency: inactive
[14]
  Potency: inactive
[15]
  Potency: inactive
[16]
  outcome: inactive
[17]
  Potency: inactive
[18]
  Potency: inactive
[19]
  Potency: inactive

## Nc1ccc(Cl)cc1C(=O)c1ccccc1
[1]
  Potency: inactive
[2]
  Potency: 30.6 µM (active)
[6]
  Potency: inactive
[7]
  outcome: inactive
[8]
  Potency: inactive
[10]
  Potency: inactive
[11]
  Potency: 17.2 µM (active)
[12]
  Potency: inactive
[13]
  Potency: inactive
[15]
  Potency: inactive
[16]
  outcome: inactive

## c1ccc2c(c1)[nH]c1cnccc12
[1]
  Potency: inactive
[2]
  Potency: inactive
[3]
  Potency: inactive
[5]
  Potency: inactive
[6]
  Potency: inactive
[7]
  outcome: inactive
[8]
  Potency: inactive
[9]
  Potency: inactive
[10]
  Potency: inactive
[11]
  Potency: 27.3 µM (active)
[12]
  Potency: inactive
[13]
  Potency: inactive
[14]
  Potency: inactive
[15]
  Potency: inactive
[16]
  outcome: inactive
[17]
  Potency: inactive
[18]
  Potency: inactive
[19]
  Potency: inactive

## CCCN(CC)CC1COC2(CCC(C(C)(C)C)CC2)O1 (stereo not given)
[1]
  Potency: inactive
[2]
  Potency: inactive
[3]
  Potency: inactive
[5]
  Potency: inactive
[6]
  Potency: inactive
[7]
  outcome: inactive
[8]
  Potency: inactive
[9]
  Potency: inactive
[10]
  Potency: inactive
[14]
  Potency: inactive
[15]
  Potency: inactive
[16]
  outcome: inactive
[19]
  Potency: inactive
